# Inconclusive results are not listed. Activity calls are given as the source filed them. The call rests on the fitted dose curve; in most records, active means well fitted inhibition curve with a large enough effect; inconclusive means small, poorly fitted or top-dose-only effect, or effect the other way; inactive means no such curve, though single readings can be large or run the other way.
# Target: Nuclear receptor ROR-alpha (Homo sapiens) (UniProt P35398)
# Experiment: ROR alpha selectivity assay for inhibitors of ROR gamma transcriptional activity
# Conditions: Drosophila S2 Gal4-RORalpha UAS-luciferase, 20 h; series mostly up to 92.2 µM; activity change, negative = inhibition: at the top concentration
# Excerpt: NIH Molecular Libraries Probe Production Network [MLPCN] NIH Chemical Genomics Center [NCGC] MLPCN Grant: R03 DA026211-01 Assay Provider: Dan Littman, New York University Assay Overview: The retinoic acid-related orphan receptor (ROR) gamma is a transcription factor that has a central role in the differentiation of Th17 cells, a subset of T helper cells that secrete the inflammatory cytokines IL-17A, IL-17F, and IL-22. Th17 cells have been implicated in graft versus host disease, autoimmune disease and asthma. RORgamma is induced in naive T helper cells in the presence of TGF-beta combined with IL-6, IL-21, or IL-23, and thereafter directs the expression of the Th17 lineage cytokines. To identify nonselective inhibitors, a Drosophila Schneider cell line was stably transfected with two vectors: a gene expressing a fusion of the Gal4 DNA binding domain and the transactivation domain of the ROR alpha, under the control of the metallothionine promoter and a Photinus luciferase reporter regulated by the Gal4 binding site enhancer, UAS. […] Small molecule inhibitors that inhibit RORgamma and RORalpha, or components common to both, will be active in both assays and thus scored as nonselective.
# Assay Protocol Summary: For screening, 600 cells in 4 uL/well were dispensed into white solid 1536-well plates (Grenier) using a solenoid-based dispenser. Following transfer of 23 nL compound or DMSO vehicle by a pin tool, the plates were incubated 1 hr at ambient temperature, and 1 uL/well copper sulfate (700 uM final concentration) was added. The plates were centrifuged 15 s at 1000 RPM and incubated 20 hr at ambient temperature. After addition of 1.5 uL Photinus luciferase detection reagent, the plates were incubated 10 min at ambient temperature and then read by an ViewLux (Perkin Elmer) to detect luminescence.
SMILES,"activity change, negative = inhibition",Potency
COc1cc(O)c(C(CC(=O)Nc2cccc3ccccc23)c2ccc3c(c2)OCO3)c(OC)c1 (stereo not given),-14.7% (inactive),–
COc1cc(O)c(C(CC(=O)N2CCC(C)CC2)c2ccc3c(c2)OCO3)c(OC)c1 (stereo not given),39.5% (inactive),–
COc1cc(O)c(C(CC(=O)N2CCCCC2C)c2ccc3c(c2)OCO3)c(OC)c1 (stereo not given),4.78% (inactive),–
COc1cc(O)c(C(CC(=O)N2CCCC(C)C2)c2ccccc2)c(OC)c1 (stereo not given),17.8% (inactive),–
CCNC(=O)CCc1nc(-c2ccc(C(C)(C)C)cc2)no1,–,0.162 µM (active)
COC(=O)Cn1c(CN2CCc3ccccc3C2)nc2c1c(=O)n(C)c(=O)n2C,–,18.2 µM (active)
O=C(NC(=S)Nc1nc(-c2ccccc2)cs1)c1cccnc1,–,32.3 µM (active)
CC(C)(C)c1ccc(-c2noc(CCC(=O)Nc3cccnc3)n2)cc1,–,0.0457 µM (active)
COc1cc(O)c(C(CC(=O)N2CCC(c3ccccc3)CC2)c2ccc3c(c2)OCO3)c(OC)c1 (stereo not given),2.86% (inactive),–
COCC1CCCCN1C(=O)c1cc(COc2ccc3ncccc3c2)on1 (stereo not given),–,14.4 µM (active)
Cc1cc(C)n(-c2nc(SCC(=O)O)c3c4c(sc3n2)CCCC4)n1,–,18.2 µM (active)
COc1cc(O)c(C(CC(=O)N2CCCC(C#N)C2)c2ccc3c(c2)OCO3)c(OC)c1 (stereo not given),18.3% (inactive),–
COc1cc(O)c(C(CC(=O)NC2CCC(C)CC2)c2ccc3c(c2)OCO3)c(OC)c1 (stereo not given),-1.92% (inactive),–
O=C(CCCOc1ccccc1)Nc1nc2ccccc2[nH]1,–,14.4 µM (active)
COc1cc(O)c(C(CC(=O)N2CCCC(CN3CCCCC3)C2)c2ccc3c(c2)OCO3)c(OC)c1 (stereo not given),-29.6% (inactive),–
COc1cc(O)c(C(CC(=O)N2CCCC(C)C2)c2ccccc2OC)c(OC)c1 (stereo not given),24.7% (inactive),–
COc1cc(O)c(C(CC(=O)N2CCC[C@@H](C)C2)c2ccc3c(c2)OCO3)c(OC)c1 (stereo not given in full),4.65% (inactive),–
CC1CCCN(C(=O)CC(c2ccc3c(c2)OCO3)c2ccc(O)cc2O)C1 (stereo not given),13.4% (inactive),–
COc1cc(OC)c(C(CC(=O)N2CCCC(C)C2)c2ccc3c(c2)OCO3)c(OCc2ccccc2)c1 (stereo not given),–,20.4 µM (active)
O=S(=O)(c1ccc(NC(=S)N/N=C/c2ccc(Oc3ccccc3)cc2)cc1)N1CCOCC1,–,2.57 µM (active)

# — PubChem BioAssay AID489039 (National Center for Advancing Translational Sciences (NCATS), 2010)
